By inhibition is commonly meant the relative decrease from the control value, in per cent.

The structures appear in SMILES notation. The campaign covered roughly 1,400 compounds. About 210 (15%) were called active. Only a sample is shown. Values without a mark were called inactive. No stated cut-off is given here; in the data, active means inhibition mostly above about 39% (no sharp cut-off); inactive means mostly below about 34%.

This is an account of results in PubChem BioAssay AID624319 (Sanford-Burnham Center for Chemical Genomics, 2012).

Sentrin-specific protease 8 (Homo sapiens), sequence (Q96LD8 whole entry, looked up): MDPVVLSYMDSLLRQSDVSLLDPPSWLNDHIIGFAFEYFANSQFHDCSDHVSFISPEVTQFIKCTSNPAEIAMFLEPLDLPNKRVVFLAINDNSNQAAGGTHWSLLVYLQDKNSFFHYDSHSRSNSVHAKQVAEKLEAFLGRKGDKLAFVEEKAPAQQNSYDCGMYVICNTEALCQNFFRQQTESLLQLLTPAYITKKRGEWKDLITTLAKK

The test has as its target Sentrin-specific protease 8 (Homo sapiens) (UniProt Q96LD8). The test can be described thus: retest of SENP8 deneddylase blockers – biochemical, Nedd8 protein substrate, single concentration, confirmation (AID 624319). To be noted: purified SENP8, Nedd8-AMC/pro-Nedd8 cleavage fluorescence, 30 min; at 25 µM; hits give high values.
As to `COc1ccc(C(=O)c2c3ccc([N+](=O)[O-])cc3[n+]([O-])n2CCCN)cc1`, the inhibition is 70.5% (active). Take `CC(C)CC(=O)N=C1SC2CS(=O)(=O)CC2N1CCc1ccccc1` (configuration not stated): the inhibition was -0.28%. On to `NN=C(NN=Cc1ccccc1)c1ccccc1`, for which the inhibition is 43.8% (active).

Consider `O=C(c1ccccc1)N1CCN(c2ccc([N+](=O)[O-])c(NCc3ccco3)c2)CC1`, for which the inhibition was 14.3%. For the compound `Nc1ccc2nc3c(=O)[nH]c(=S)[nH]c3nc2c1`, the inhibition was 26.8%.

On to `O=[N+]([O-])c1ccc(C=Nc2ccc(Cl)cc2Cl)s1`, for which the inhibition was 14.4%. As to `COc1cccc(N(CC(=O)NCCSc2ccccn2)S(C)(=O)=O)c1`, the inhibition was 3.26%. On to `CCc1ccccc1NC(=O)[C@@H]1CCC(=O)N1C1OC(=O)c2c1ccc(OC)c2OC` (some centres not stated), for which the inhibition is 13.7%. Turning to `c1coc(-c2nc3nc4ccccc4n3nc2-c2ccco2)c1`, the inhibition is 20.6%.

`CN1CCN(S(=O)(=O)c2ccc(N3CCN(c4ccccc4O)CC3)c([N+](=O)[O-])c2)CC1`: the inhibition is 29.3%. Take `CN1C(=O)/C(=C/C=C2\SCCN2C)OC1=S`: the inhibition is 29.4%. Regarding `O=[N+]([O-])c1ccccc1NCc1ccccc1Cl`, the inhibition was 20.6%. As for `COc1ccc(-c2nnco2)cc1OC`, the figure is 14.3%; as for `CC(C)Cc1nnc(NC(=O)CCC(=O)Nc2ccc3cn[nH]c3c2)s1`, 2.31%. As to `CCOC(=O)C1CCCN(C(=O)c2ccc(C)c(F)c2)CC1` (configuration not stated), the inhibition was 10.1%. As for `COC(=O)C1=C(C(=O)c2ccc(C)cc2)C(c2ccccc2)n2nnnc2N1` (configuration not stated), the inhibition is 18.1%. `CC/C(=N/Nc1ccccc1)c1cnnc(SC)n1`: the inhibition was 16.1%. Regarding `O=C(COC(=O)c1ccc([N+](=O)[O-])o1)NC12CC3CC(CC(C3)C1)C2`, the inhibition was 81.4% (active). With `O=C(Nc1cc2c3c(c1)C1CCCC1CN3CC1CCCC21)c1ccc([N+](=O)[O-])cc1` (configuration not stated), the inhibition was 24.6%. On to `CCc1ccc(-c2nnn(Cc3nn[nH]n3)n2)cc1`, for which the inhibition is 10.7%. On to `O=c1[nH]n2c(=O)c3c([nH]c2c1N=Nc1ccccc1)CCC3`, for which the inhibition is 25.4%. In the case of `Oc1ccc(N=Cc2sc3ccccc3c2Cl)cc1`, the inhibition was 11.3%. `CC(=O)N1CCN(S(=O)(=O)c2cccc(C(=O)NC3CCC(C)CC3)c2)CC1` (configuration not stated): the inhibition was 3.29%. To `Cc1cccc(OCC(=O)NC(=S)Nc2ccccc2N2CCOCC2)c1` belongs 13%; to `CCOc1ccc(NCCC(=O)c2ccc3c(c2)OCO3)cc1`, 23.6%.

As to `CN1CCc2ccccc2C1Cc1ccccc1NC(=O)c1sc2ccccc2c1Cl` (configuration not stated), the inhibition was 0.2%. For `CCCC1CCC(=NNC(=S)NCCc2ccccc2)CC1` (configuration not stated), the inhibition is 5.71%. As for `CCC(C)[C@H](NC(=O)N1c2ccccc2NC(=O)[C@@H]1C(C)C)C(=O)N[C@@H](Cc1ccccc1)C(=O)O` (some centres not stated), the figure is 7.29%; as for `O=C1Nc2ccc([N+](=O)[O-])cc2C1=Nc1cccc(CO)c1`, 76.8% (active).

`CC(C)[C@H](NC(=O)N1CC(=O)Nc2ccccc21)C(=O)N[C@@H](Cc1c[nH]c2ccccc12)C(=O)O`: the inhibition was 15%. As for `CCOC(=O)C(CC)Sc1ncnc2c1nnn2-c1ccc(F)cc1` (configuration not stated), the figure is 14.5%. Take `CN(c1ccc(C(=O)N2CCc3ccccc3C2)cc1)S(C)(=O)=O`: the inhibition was 42.8% (active). As to `CC1(C)Cc2cccc(OCC(=O)Nc3nccs3)c2O1`, the inhibition is 2.41%. As to `O=C(NCCCN1CCN(c2ccc(F)cc2)CC1)Nc1ccc([N+](=O)[O-])cc1`, the inhibition was 31.9%.

In the case of `CCOC(=O)CNC(=O)N1c2ccccc2Sc2ccccc21`, the inhibition was 16.6%. As for `Cc1ccc(C(=O)N/N=C\c2cc(Br)c(Br)o2)cn1`, the inhibition was 6.43%. To `O=C(Cc1ccccc1)NC(=S)Nc1ccc(N2CCCCC2)cc1` belongs 11.4%.

In the case of `COc1ccc(S(=O)(=O)Nc2ccc3cn[nH]c3c2)cc1[N+](=O)[O-]`, the inhibition was 14.1%. As for `CCN(CC)C(=O)CCC(=O)Nc1ccc(C(=O)OC)cc1`, the figure is 8%.

As for `CCOC(=O)/C(=N\Nc1ccccc1[N+](=O)[O-])c1csc(Nc2ccccc2)n1`, the inhibition is 15%. For `CCN=C1SC(CC(=O)Nc2ccc(C)cc2)C(=O)N1CC` (configuration not stated), the inhibition was 12.9%.

Take `CCc1ccccc1NC1c2ccccc2C(=O)N1c1cccnc1` (configuration not stated): the inhibition is 12.2%. In the case of `Cc1cc(C)c(/C=C2\C(=O)Nc3ccccc32)[nH]1`, the inhibition is 11.5%. `COc1ccc(-c2[nH][nH]c(=O)c2NC(=O)c2ccc([N+](=O)[O-])cc2)cc1`: the inhibition was 34.5%. Regarding `CCOc1ccc(C(c2c(C)[nH][nH]c2=O)c2c(C)[nH][nH]c2=O)cc1OCC`, the inhibition is 2.47%. As for `Cn1c2ccc(F)cc2c2nnc(NN)nc21`, the inhibition is -8.09%. As for `CCCCCCCCCCCCCCCC(=O)OC/C=C(C)/C=C/C=C(C)/C=C/C1=C(C)CCCC1(C)C`, the inhibition is 4.1%. To `CCc1cccc(C)c1NC(=O)COC(=O)CC1CCCC1` belongs 29.1%; to `COc1cc(C(=S)N2CCOCC2)cc(OC)c1OC(=O)c1cc([N+](=O)[O-])cc([N+](=O)[O-])c1`, 26.8%; to `CCOC(=O)c1ccc(N2C(=O)CC(N(C)Cc3ccccc3)C2=O)cc1` (configuration not stated), 18.6%.

For `Cc1[nH][nH]c(=O)c1C(c1ccc(-c2ccc(Cl)cc2)o1)c1c(C)[nH][nH]c1=O`, the inhibition is 49.8% (active).

With `CC1CCN(c2ccc([N+](=O)[O-])c(SCCO)c2)CC1`, the inhibition is 19.1%.
